Only some compounds are listed: those with a hit (about 3.5% of all), similar ones and a draw of the others.
Hsp90 Hop PPI: changes Hsp90-Hop TPR2A binding signal, up or down. AlphaScreen TPR2A-His6 binding biotin-Hsp90 C-terminal peptide. Potency, µM (titrated, usually from 57 µM), for inactives: at the top dose activity change, negative = inhibition. 0.44% of 71,000 active. AID 595; active = well fitted curve in either direction with a large enough effect; inconclusive = small, poorly fitted or top-dose-only effect, or another doubt; note: % is set by controls: 0 for no effect and ±100 for the full control effect
IkB signaling: IkB pathway inhibition in ABC-DLBCL cells | ABC-DLBCL IkBa-CBG/CBR dual luciferase ratio, 4 h; response scale: scaled: untreated 0%, proteasome inhibitor 100% | Potency, µM (doses to about 57.1 µM), for inactives: top-dose IkBa stabilization activation | 0.04% of 110,000 active | AID 445; active = well fitted curve in the direction sought with a large enough effect in the signal ratio, not every such curve was filed as active; inconclusive = small, poorly fitted or top-dose-only effect, or a change in a side signal; the % refers to the signal ratio;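 note: the direction sought is a rising ratio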
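Luminescence ratio of IκBα-fused green versus native red beetle luciferase in OCI-Ly3 cells, 4 h post-doxycycline with compound; red signal alone, scaled from basal (0%) to zero light (-100%), flagged nonspecific or cytotoxic effects.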
HEK293 cAMP cs: counter-screen for TSHR agonists: cAMP increase in parental HEK293; parental HEK293 CNG cAMP sensor, membrane potential fluorescence; Potency, µM (doses to about 57.1 µM), for inactives: at the top dose activation, usual class: activators; 2.5% of 73,000 active; active = well fitted activation curve with a large enough effect; inconclusive = small, poorly fitted or top-dose-only effect; inactive = no such curve, though single readings can be large or run the other way; note: % of control where 0% means no effect; nearly all actives have a fitted effect of over 55% in size
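Parental HEK 293 cells stably expressing a modified CNG channel (no TSHR) report cAMP rise as membrane depolarization. Membrane potential dye with 100 uM RO 20-1724 was loaded for 60 min at room temperature, then compound added for 30 min; fluorescence read at 590 nm.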
CRE Fsk mod: CRE-bla signaling modulation under forskolin stimulation | Potency, µM (series often up to 38.2 µM), for the others: top-dose activity change, negative = inhibition, usual class: activators | CHO CRE-bla reporter (cAMP response element driving beta-lactamase), forskolin EC10, beta-lactamase ratio | 2.5% of 71,000 active; active = well fitted activation curve with a large enough effect in the signal ratio, with a control signal flat, not every such curve was filed as active; inconclusive = small, poorly fitted or top-dose-only effect, or effect the other way, or a change in a side signal; the % refers to the signal ratio; note: % of control where 0% means no effect
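Beta-lactamase reporter under a cAMP responsive element in CHO cells; compounds tested in titration series against EC10 NKH 477, 3 h at 37 °C. Read-out: CCF4 FRET ratio 460nm/530nm (excitation 405nm) giving %Activity, fitted to AC50.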
TSHR agonist: activates the human thyroid stimulating hormone receptor; P16473; HEK293-CNG-TSHR cells (CNG channel as cAMP sensor), membrane potential dye, cAMP; Potency, µM (doses to about 57.1 µM), inactives show top-dose activation, usual class: activators; 0.48% of 73,000 active; AID 926; active = well fitted activation curve with a large enough effect in the main read-out, with a control signal flat, not every such curve was filed as active; inconclusive = small, poorly fitted or top-dose-only effect, or a change in a side signal; inactive = no such curve, though single readings can be large or run the other way; % of control where 0% means no effect;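 note: the control signal comes from parental cells without the receptor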
Target sequence (P16473 whole entry, looked up): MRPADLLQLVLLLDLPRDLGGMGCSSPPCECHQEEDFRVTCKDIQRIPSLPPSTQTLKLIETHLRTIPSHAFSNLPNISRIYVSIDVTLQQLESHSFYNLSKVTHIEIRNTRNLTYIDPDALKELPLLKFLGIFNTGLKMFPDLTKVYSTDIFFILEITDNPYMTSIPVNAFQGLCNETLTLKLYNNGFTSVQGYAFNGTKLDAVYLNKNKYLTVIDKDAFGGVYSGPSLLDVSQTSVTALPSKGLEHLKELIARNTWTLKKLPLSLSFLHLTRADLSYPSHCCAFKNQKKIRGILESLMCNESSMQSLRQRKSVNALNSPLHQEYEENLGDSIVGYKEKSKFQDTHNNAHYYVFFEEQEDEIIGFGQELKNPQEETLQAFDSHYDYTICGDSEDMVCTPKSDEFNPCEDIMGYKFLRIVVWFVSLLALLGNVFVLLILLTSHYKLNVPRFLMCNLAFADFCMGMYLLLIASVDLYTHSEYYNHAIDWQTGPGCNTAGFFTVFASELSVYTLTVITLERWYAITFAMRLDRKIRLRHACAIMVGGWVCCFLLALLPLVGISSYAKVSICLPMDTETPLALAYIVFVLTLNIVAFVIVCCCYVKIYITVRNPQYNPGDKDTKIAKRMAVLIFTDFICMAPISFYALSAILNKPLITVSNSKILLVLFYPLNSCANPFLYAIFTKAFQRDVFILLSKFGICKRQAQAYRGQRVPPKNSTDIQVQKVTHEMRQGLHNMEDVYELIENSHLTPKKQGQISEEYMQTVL
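HEK 293 cells stably expressing TSHR and a modified CNG channel, with CNG-only parental cells as counterscreen, were preloaded 60 min at room temperature with membrane potential dye containing 100 uM RO 20-1724. Compound exposure was 30 min, and depolarization was read as fluorescence at 590 nm.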
The depositor's hits bear a star; u = inconclusive; x = no result given; [ ] = another dose, or the depositor's remark. Potency is the fitted concentration of half-maximal effect.

SMILES | Hsp90 Hop PPI | IkB signaling | HEK293 cAMP cs | CRE Fsk mod | TSHR agonist
COC(=O)c1c(C)nc(C)c2c(=O)oc3ccccc3c12 | 2% | -3% | 4% | u | 3%
Cn1c(=O)c(-c2cccc(F)c2)nc2cncnc21 | -2% | -2%[11.4 µM] | u | u | u
CS(=O)(=O)Nc1cccc(-c2nc(Nc3ccc(F)cc3)c3ccccc3n2)c1 | u | u | 19% | u | 25µM*
Cc1cc(OCc2ccc(F)cc2)nc(-c2ccccc2O)n1 | 25µM* | 0% | 26% | 12% | x
O=C(c1ccco1)N1CCC2(CCCN(c3ncccn3)C2)CC1 | 1% | 1%[11.4 µM] | 7% | -8% | -1%
C=CC[C@@H]1C=C[C@H](Oc2ccc(C)cc2)[C@H](COC(=O)NCc2cccc3ccccc23)O1 | x | x | 7%[11.4 µM] | x | 9%[11.4 µM]
CCOC(=O)c1sc(Nc2nc3c(OC)cccc3s2)nc1C | 14% | 6% | 13% | 10µM* | -1%
N#Cc1cccc(-c2nccc(-n3ccnc3)n2)c1 | -23% | -1%[11.4 µM] | -14% | 2.5µM* | -10%
CCOC(=O)c1ccc(-n2c(N)c(C(=O)OC)c3nc4ccccc4nc32)cc1 | x | -1% | x | x | x
CCN(C(=O)CSc1nnc(-c2cc(OC)c(OC)c(OC)c2)o1)c1ccccc1 | x | 14% | x | x | x
Cc1cc([N+](=O)[O-])c(C)c(Br)c1C | 3%[11 µM] | 0%[11.4 µM] | 9%[11.4 µM] | -10%[7.6 µM] | 12%[11.4 µM]
COc1ccc(-n2c(Cc3cccn3C)nnc2SCC(=O)Nc2ccccc2C)cc1 | -4%[2.3 µM] | 1% | 5% | -14% | 11%
CCOC(=O)c1cc2sccc2n1CC(=O)N1CCc2ccccc21 | -1% | 1% | 16µM* | -6% | u
Cc1ccc(N(C(=O)Cn2nnc(-c3ccc(C)o3)n2)C(C(=O)NC2CCCC2)c2ccco2)cc1 (stereo not drawn) | -2% | -1% | 25% | 9% | 16%
COc1ccc(-c2nnc(SCC(=O)Nc3ccc(C)c(Cl)c3)nc2-c2ccc(OC)c(OC)c2)cc1OC | x | 6% | x | x | x
Cc1ccc(OCc2nc(C#N)c(NCc3ccc4c(c3)OCO4)o2)cc1 | u | u | 16µM* | 19% | u
CCCCC[C@H](CC(=O)NO)C(=O)N[C@@H](C(=O)N1CCC[C@H]1CO)C(C)C | u | 6% | 11% | u | 5%
Cc1cnc(CNc2nc(-c3ccoc3)nc3ccccc23)cn1 | -11% | -1%[11.4 µM] | u | 10µM* | u
CCSc1nnc(NC(=O)CSc2nc3c(c(=O)n2C)SC(C)C3)s1 (stereo not drawn) | -13% | 0% | 17% | -11% | 25%
COCCn1c(=O)c(-c2ccc(F)cc2)nc2cnc(N(C)C)nc21 | -4% | 0%[11.4 µM] | 6% | 1.6µM* | 0%
CC(C)NC(=O)N1CC[C@@]2(CCCN(C(=O)c3csnn3)C2)C1 | 3% | -2%[11.4 µM] | 3% | 4% | 4%
Cc1ccc(CN(C)C(=O)c2ccccc2Oc2ccccc2)o1 | -3% | 4% | 32µM* | -18% | u
CCOC(=O)Cn1c(=O)n(-c2ccccc2OC)c2nc(-c3ccccc3C)nc(C(N)=O)c21 | x | 1% | x | x | x
Cc1cccc(-c2noc(CN(C(C)C)S(=O)(=O)c3ccc(Br)cc3)n2)c1 | x | -2% | x | x | x
O=C(Nc1cccc(F)c1)N1CCCC2(CCN(C(=O)c3csnn3)CC2)C1 | -2% | 1%[11.4 µM] | 21% | -2% | 4%
SMILES | Hsp90 Hop PPI | IkB signaling | HEK293 cAMP cs | CRE Fsk mod | TSHR agonist
Cc1nc2cnc(N(C)C)nc2n(CCC#N)c1=O | -8% | 0%[11.4 µM] | 13% | 13µM* | -6%
C=COCCn1c(-c2nonc2N)nc2ccccc21 | 3% | -1% | 25µM* | -8% | u
C[C@](N)(C(=O)O)c1ccc(-c2nn[nH]n2)cc1 | -5% | 0% | -2% | -2% | 3%
CCC(=O)Nc1cc(C)c(NC(=O)C23CC4CC(CC(C4)C2)C3)cn1 | -3% | 0% | -4% | 4% | 10%
Nc1nc(N2CCOCC2)nc(N(c2ccccc2)c2ccccc2)n1 | -3% | -1% | x | 1% | u
CCOC(=O)c1sc(NC(=O)CN2CCCC2)c(C(=O)OCC)c1C | 1% | 1% | 25% | 8% | 24%
CCc1nnc(NC(=O)CSc2nc3c(c(=O)n2C)SC(C)C3)s1 (stereo not drawn) | -4% | -4% | 27% | 3.2µM* | 2%
